# Measured values taken from PubChem BioAssay (Tox21).
# The source made the active and inactive calls. Entries that show only a call come without a potency. The call rests on the fitted dose curve; in most records, active means well fitted inhibition curve with a large enough effect in the repeat runs (not every such curve was filed as active); inconclusive means weak or mixed curves; inactive means flat fitted curve, though single readings scatter.
# Biological target: Thyrotropin-releasing hormone receptor (Homo sapiens) (UniProt P34981)
# Sequence (P34981 whole entry, looked up): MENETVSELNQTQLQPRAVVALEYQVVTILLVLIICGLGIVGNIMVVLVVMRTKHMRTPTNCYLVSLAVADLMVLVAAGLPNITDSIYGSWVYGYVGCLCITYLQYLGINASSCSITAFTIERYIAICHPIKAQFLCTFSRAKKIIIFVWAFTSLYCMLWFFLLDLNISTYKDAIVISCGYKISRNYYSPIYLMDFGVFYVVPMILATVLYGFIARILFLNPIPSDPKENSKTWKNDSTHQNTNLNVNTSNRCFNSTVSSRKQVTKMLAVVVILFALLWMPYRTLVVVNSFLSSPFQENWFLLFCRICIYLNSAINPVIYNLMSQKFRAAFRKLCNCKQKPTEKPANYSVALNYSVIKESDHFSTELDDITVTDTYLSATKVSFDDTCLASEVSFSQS
# Assay: qHTS assay to identify small molecule antagonists of the thyrotropin-releasing hormone receptor (TRHR) signaling pathway (AID 1346877)
# Settings: TRHR-HEK293, TRH-induced calcium fluorescence, antagonist mode; series mostly up to 51.3 µM
# Source text: National Center for Advancing Translational Sciences [NCATS]
# NIH Chemical Genomics Center [NCGC]
# U.S. Environmental Protection Agency [EPA]
# National Institutes of Environmental Health Sciences [NIEHS]
# National Toxicology Program [NTP]
# U.S. Food and Drug Administration [FDA]
# Thyrotropin-releasing hormone (TRH) receptor (TRHR) is a G-protein-coupled receptor which binds the tripeptide thyrotropin releasing hormone. TRHR is found in the brain and, when bound by TRH, acts (through phospholipase C) to increase intracellular inositol trisphosphate. It plays a crucial role in the anterior pituitary where it controls the synthesis and secretion of thyroid stimulating hormone and prolactin. The TRHR-Hek293 assay is a cell-based assay, and it has the potential to screen G protein-coupled receptors. A compound/drug can either activate (agonist) or suppress (antagonist) GPCRs that can be monitored by levels of intracellular calcium. In this assay, the Tox21 10K compound library was screened to identify potential TRHR antagonists.
# Tox21 Assay Protocol Summary:
# The TRHR-Hek293 cells were dispensed at 1500cells/4uL/well in 1536-well black-clear bottom plates using a Multidrop dispenser. After the assay plates were incubated at a 37 C/5% CO2 incubator for 18 hours, 4 uL of Dye-Loading Solution was added to each well. The plates were incubated at 37 C for 2 hours. For agonist mode, 23 nL of compounds dissolved in DMSO, positive controls or DMSO only was transferred to the assay plate by a pin tool. The fluorescence intensity in the plates was measured using FDSS 7000EX kinetic plate reader for 3 min at 1 sec intervals. For antagonist mode, 23 nL of compounds dissolved in DMSO, positive controls or DMSO only was transferred to the assay plate by a pin tool. After 5 min incubation at room temperature, 1 uL of TRH was added on the top of the cell/compound mixtures to achieve a final agonist concentration of 1 nM. The fluorescence intensity in the plates was measured using FDSS 7000EX kinetic plate reader for 3 min at 1 sec intervals. Each test compound was measured at 15 concentrations and in triplicates.
row,SMILES,Potency
1,CC(C)N(C(=O)SCC(Cl)=C(Cl)Cl)C(C)C,inactive
2,CNC(=O)N(C)c1nnc(C(C)(C)C)s1,inactive
3,CCOP(=S)(OCC)O/N=C(\C#N)c1ccccc1,inactive
4,CCN(CC)C(=O)/C(Cl)=C(\C)OP(=O)(OC)OC,inactive
5,CCCCCc1cc(O)cc(O)c1,inactive
6,CC(O)CCO (stereo not given),inactive
7,Nc1c(Cl)cc([N+](=O)[O-])cc1Cl,inactive
8,c1ccc(P(c2ccccc2)c2ccccc2)cc1,inactive
9,CCOC(=O)C(C)OC(=O)c1cc(Oc2ccc(C(F)(F)F)cc2Cl)ccc1[N+](=O)[O-] (stereo not given),inactive
10,COc1ccc(C=O)cc1,inactive
11,CCc1cccc(CC)c1N(COC)C(=O)CCl,inactive
12,CCCCCCCCCCCOC(=O)c1ccccc1C(=O)OCCCCCCCCCCC,inactive
13,CCC(C)c1ccc(O)cc1 (stereo not given),inactive
14,C#C[C@]1(O)CC[C@H]2[C@@H]3CCC4=CC(=O)CC[C@]4(C)[C@H]3CC[C@@]21C,inactive
15,C=CCN(CC=C)C(=O)C(Cl)Cl,inactive
16,C=C(C)[C@H]1Cc2c(ccc3c2O[C@@H]2COc4cc(OC)c(OC)cc4[C@@H]2C3=O)O1,inactive
17,Cc1ccc2c(c1N)C(=O)c1ccccc1C2=O,inactive
18,CC1(C)C(C=C(Cl)Cl)C1C(=O)OC(C#N)c1cccc(Oc2ccccc2)c1 (stereo not given),inactive
19,O=P(Oc1ccccc1)(Oc1ccccc1)Oc1ccccc1,inactive
20,N#CC(Br)Br,inactive

row,SMILES,Potency
1,OCC(O)CO,inactive
2,CCC(C)(C)c1ccc(O)cc1,inactive
3,Nc1ccc(Cl)cc1N,inactive
4,CCCCN(CCCC)N=O,inactive
5,C=CCc1ccc(OC)cc1,inactive
6,COP(=S)(OC)Oc1cc(Cl)c(Cl)cc1Cl,inactive
7,CCCCC(CC)COC(=O)Cl (stereo not given),inactive
8,Cc1ccccc1[N+](=O)[O-],inactive
9,Oc1ccc(-c2ccccc2)cc1,inactive
10,CCC(CC)Nc1c([N+](=O)[O-])cc(C)c(C)c1[N+](=O)[O-],inactive
11,CCC(C)(c1ccc(O)cc1)c1ccc(O)cc1,inactive
12,COP(=O)(OC)OC,inactive
13,CCCCCCOC(=O)c1ccccc1C(=O)OCCCCCC,inactive
14,NNC(=S)NN,inactive
15,CCCCNC(=O)n1c(NC(=O)OC)nc2ccccc21,inactive
16,CC(C)C(=O)OCC(C)(C)C(OC(=O)C(C)C)C(C)C (stereo not given),inactive
17,NCc1cccnc1,inactive
18,O=C(Nc1ccc(Br)cc1)c1cc(Br)cc(Br)c1O,inactive
19,c1cc(OCC2CO2)ccc1Cc1ccc(OCC2CO2)cc1 (stereo not given),inactive
20,S=C1NCCN1,inactive
